PubChem BioAssay (NCATS)
Records with an inconclusive call do not appear. Active and inactive are the calls of the source. Unless noted, calls come from the whole dose curve; as a rule, active = well fitted curve in the direction sought with a large enough effect; inconclusive = small, poorly fitted or top-dose-only effect, or another doubt; inactive = no such curve, though single readings can be large; an effect the other way counts as inactive or inconclusive.

Experiments:
[1] = target: Nucleoprotein (Lymphocytic choriomeningitis virus (strain Armstrong)) (UniProt P09992); test: qHTS for Inhibitors of the Functional Ribonucleoprotein Complex (vRNP) of Lymphocytic Choriomeningitis Arenaviruses (LCMV): LCMV Primary Screen - GLuc reporter signal (AID 1347086; calls by dose curve; note: nearly all actives have a fitted effect of over 70% in size); conditions: LCMV minigenome vRNP cell assay, Gaussia luciferase reporter; series mostly up to 57.5 µM
[2] = qHTS of pediatric cancer cell lines to identify multiple opportunities for drug repurposing: Primary screen for TC32 cells (AID 1347089); conditions: TC32 Ewing sarcoma viability, CellTiter-Glo luminescence, 48 h; series mostly up to 45.8 µM; note: nearly all actives have a fitted effect of over 60% in size
Method in brief: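 Measured quantity: luminescence from CellTiter-Glo, reflecting metabolically active TC32 cells following 48 h of compound. Curves came straight from multi-point titrations, with 8 or 11 points in primary and 11 in confirmatory screening.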

[3] = qHTS of pediatric cancer cell lines to identify multiple opportunities for drug repurposing: Primary screen for DAOY cells (AID 1347090); conditions: DAOY medulloblastoma viability, CellTiter-Glo luminescence, 48 h; series mostly up to 46 µM; note: nearly all actives have a fitted effect of over 55% in size
Method in brief: (§1)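 Viability measured as metabolically active cells via CellTiter-Glo luminescence following 48 hours of compound exposure, 11-point dilutions in confirmatory testing. 500-1,000 cells/well plated 5 hours before dosing; controls were DMSO and 2.3 µM bortezomib.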

[4] = qHTS of pediatric cancer cell lines to identify multiple opportunities for drug repurposing: Primary screen for SJ-GBM2 cells (AID 1347091); conditions: SJ-GBM2 viability, CellTiter-Glo luminescence, 48 h; series mostly up to 46 µM
Method in brief: as §1

[5] = qHTS of pediatric cancer cell lines to identify multiple opportunities for drug repurposing: Primary screen for A673 cells (AID 1347092); conditions: A673 Ewing sarcoma viability, CellTiter-Glo ATP luminescence, 48 h; series mostly up to 46 µM; note: nearly all actives have a fitted effect of over 45% in size
Method in brief: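 Cells are plated, rested 5 h, dosed by pintool, incubated 48 h, then lysed with CellTiter-Glo and read by luminescence. DMSO is the neutral control; bortezomib at 2.3 uM final is the positive control.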

[6] = qHTS of pediatric cancer cell lines to identify multiple opportunities for drug repurposing: Primary screen for SK-N-MC cells (AID 1347093); conditions: SK-N-MC viability, CellTiter-Glo luminescence, 48 h; series mostly up to 46 µM
Method in brief: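 Metabolically active cells were quantified by ATP-dependent luminescence (CellTiter-Glo, 15 min at room temperature) following 48 h treatment. Cells had been plated at 500-1,000 per well and settled for 5 h beforehand.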

[7] = qHTS of pediatric cancer cell lines to identify multiple opportunities for drug repurposing: Primary screen for BT-37 cells (AID 1347094); conditions: BT-37 viability, CellTiter-Glo luminescence, 48 h; series mostly up to 57.3 µM
Method in brief: (§2)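 CRCs from 8- or 11-point titrations (lowest final 0.59 nM NPC, 0.78 nM MIPE). Cell viability: CellTiter-Glo after 48 h incubation, 15 min room-temperature development, luminescence imaging.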

[8] = qHTS of pediatric cancer cell lines to identify multiple opportunities for drug repurposing: Primary screen for NB-EBc1 cells (AID 1347095); conditions: NB-EBc1 neuroblastoma viability, CellTiter-Glo luminescence, 48 h; series mostly up to 46 µM
Method in brief: as §2

[9] = qHTS of pediatric cancer cell lines to identify multiple opportunities for drug repurposing: Primary screen for U-2 OS cells (AID 1347096); conditions: U-2 OS viability, CellTiter-Glo luminescence, 48 h; series mostly up to 46 µM; note: nearly all actives have a fitted effect of over 50% in size
Method in brief: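 Viability after 48 h compound treatment at 37C, 500-1,000 cells/well, read as ATP luminescence with CellTiter-Glo. Primary screens used 11-point (MIPE, 0.78 nM-46 µM) or 8-point (NPC, 0.59 nM-46 µM) final concentrations; follow-up screens used 11-point dilutions.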

[10] = qHTS of pediatric cancer cell lines to identify multiple opportunities for drug repurposing: Primary screen for Saos-2 cells (AID 1347097); conditions: Saos-2 viability, CellTiter-Glo ATP luminescence, 48 h; series mostly up to 46 µM; note: nearly all actives have a fitted effect of over 40% in size
Method in brief: as §2

Measured: Potency

Chain of Nucleoprotein (Lymphocytic choriomeningitis virus (strain Armstrong)) (P09992 whole entry, looked up): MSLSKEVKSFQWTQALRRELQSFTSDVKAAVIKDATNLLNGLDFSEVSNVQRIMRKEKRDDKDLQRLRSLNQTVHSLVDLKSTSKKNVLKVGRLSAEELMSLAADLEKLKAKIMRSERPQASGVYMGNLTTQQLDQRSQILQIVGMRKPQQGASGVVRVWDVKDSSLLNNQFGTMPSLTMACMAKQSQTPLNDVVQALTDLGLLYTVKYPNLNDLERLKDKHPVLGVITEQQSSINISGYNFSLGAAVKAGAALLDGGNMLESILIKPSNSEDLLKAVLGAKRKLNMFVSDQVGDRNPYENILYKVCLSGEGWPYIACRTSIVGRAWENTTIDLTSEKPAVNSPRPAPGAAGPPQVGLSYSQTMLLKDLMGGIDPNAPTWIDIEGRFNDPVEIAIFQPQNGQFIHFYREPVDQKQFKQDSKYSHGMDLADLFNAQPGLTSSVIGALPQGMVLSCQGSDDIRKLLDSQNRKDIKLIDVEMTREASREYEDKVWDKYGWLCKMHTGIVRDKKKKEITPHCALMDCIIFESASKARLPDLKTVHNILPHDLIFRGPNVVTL

C[C@]12CC[C@H]3[C@@H](CCC4=CC(=O)CC[C@@]43C)[C@@H]1CC[C@@H]2C(=O)O
inactive: all assays above

C[C@]12CC[C@H]3[C@@H](CC=C4C[C@@H](O)CC[C@@]43C)[C@@H]1CC[C@@H]2O
inactive: all assays above

ClC1=C(Cl)C2(Cl)C(CBr)CC1(Cl)C2(Cl)Cl (stereo unspecified)
inactive: all assays above

OC(O)C(Cl)(Cl)Cl
inactive: all assays above

COc1ccc(OC)c(CC(C)N)c1 (stereo unspecified)
inactive: all assays above

COc1cc(CC#N)cc(OC)c1OC
inactive: all assays above

O=C(CCCCl)c1ccc(F)cc1
inactive: all assays above

CCOC(=O)C1(c2ccccc2)CCN(CCc2ccc(N)cc2)CC1
inactive: all assays above

COc1cc(N)c(Cl)cc1C(=O)NC1CN2CCC1CC2 (stereo unspecified)
inactive: all assays above

CNC(=O)NC(O)C(Cl)(Cl)Cl (stereo unspecified)
inactive: all assays above

O=C(CBr)Nc1ccc(Cl)cc1C(=O)c1ccccc1F
inactive: all assays above

Sc1ccccc1Cl
inactive: all assays above

CC(C)NCC(O)c1ccc(N)c(C#N)c1 (stereo unspecified)
inactive: all assays above

CCN1CCCC1CNC(=O)C(O)(c1ccccc1)c1ccccc1 (stereo unspecified)
inactive: all assays above

COP(=O)(OC)OC=C(Cl)Cl
inactive: all assays above

COCC(=O)N(c1c(C)cccc1C)C(C)C(=O)OC (stereo unspecified)
inactive: all assays above

O=c1[nH]c2cc(Cl)ccc2n1C1CCNCC1
inactive: all assays above

COP(=S)(OC)Oc1ccc(Sc2ccc(OP(=S)(OC)OC)cc2)cc1
inactive: all assays above

Nc1ccccc1C(=O)OCC(O)CO (stereo unspecified)
inactive: all assays above

C1CN2CCC1CC2
inactive: all assays above

C[C@]12CC[C@H]3[C@@H](CCC4=CC(=O)CC[C@@H]43)[C@@H]1CC[C@@H]2O
inactive: all assays above

C[N+](C)(C)CCOC(=O)C(O)(c1ccccc1)c1ccccc1
inactive: all assays above

C[C@@H]1CN(C2CCC(C#N)(c3ccc(F)cc3)CC2)CC[C@]1(C(=O)O)c1ccccc1 (stereo partly specified)
inactive: all assays above

c1cc2c(c(N3CCNCC3)c1)OCCO2
inactive: all assays above

O=C(O)c1nn(Cc2ccc(Cl)cc2Cl)c2ccccc12
inactive: all assays above

CN(C)CCc1c[nH]c2cccc(O)c12
not listed: [5] | [6]
inactive: all other assays above

C[C@@H]1CC[C@H]2[C@@H](C)C(=O)O[C@@H]3O[C@@]4(C)CC[C@@H]1[C@]32OO4
not listed: [6] | [10]
inactive: all other assays above
